What all share (experiment): NCI-60 one-dose screen, 48 h (100 = growth as untreated, 0 = no growth, -100 = all killed)
What all share (details): 10 µM unless noted

Assay [1] has as its system NCI-H23 lung.
For assay [2], the system named is NCI-H226 lung.
Assay [3] relates to NCI-H322M lung.
The subject of assay [4] is HOP-62 NSCLC.
Assay [5] relates to NCI-H460 lung.
The test system of assay [6] is HOP-92 NSCLC.
The subject of assay [7] is NCI-H522 lung.
Assay [8] relates to A549/ATCC NSCLC.
In assay [9] the test system is 786-0 renal.
Assay [10] deals with COLO 205 colon.

Compounds without any hit were thinned out: in the full panel of roughly 83,000, 20% have a hit.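 Interpretation: 100, growth as untreated; towards 0, rising growth inhibition; 0, no net growth; 0 to -100, cell death. Compounds scoring below 10 were considered active.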 Unmarked numbers belong to inactive results. Active and inactive are the calls of the source.

In PubChem BioAssay (NCI) one finds growth data, which are given here for twelve molecules.

On to `COc1cc(OC)cc(-c2ccc(-c3ccc(C(=N)N)o3)o2)c1`, for which the growth in assay [1] was 76.6%; in assay [2], 84.8%; in assay [3] it was 71.2%; in [4], 81.4%; in assay [5], 6.91% (active); in [6], 69.2%. Further, the growth was 57.6% in [7], 47.1% in assay [8], 69% in [9] and -61.5% (active) in [10].

In the case of `C/C=C(/C)n1cnc2c(Nc3ccccn3)nc(Cl)nc21`, the growth is 102% in [1]; 102% in assay [2]; 99.3% in assay [3]; 102% in assay [4]; 103% in assay [5]; 99.9% in assay [6]. The growth was 87.1% in [7], 104% in assay [8], 101% in assay [9] and 114% in [10].

Regarding `N#C/C(=C\C=C\c1ccc(-c2cc(Cl)ccc2Cl)o1)c1nc2ccccc2s1`, the growth was 83.7% in [1]; 78.3% in assay [2]; 95% in assay [3]; 87.7% in assay [4]; 103% in [5]; 89.1% in assay [6]. For the same molecule, the growth in assay [7] is 94.4%; in [8] it was 99.4%; in [9], 102%; in assay [10], 92.9%.

For the molecule `CCN1C(=O)N(CC)C2C1NN=c1s/c(=C\c3ccc(C(F)(F)F)cc3)c(=O)n12` (stereo not given), the growth was 26.7% in assay [1]; 60.8% in assay [2]; 45.2% in assay [3]; 39.1% in assay [4]; 2.84% (active) in [5]; 34.8% in [6]. Also, the growth was -10.5% (active) in assay [7], 5.31% (active) in assay [8], 24.9% in [9] and -6.59% (active) in assay [10].

On to `C=C(C)[C@@H]1CC[C@]2(COC(C)=O)CC[C@]3(C)[C@H](CC[C@@H]4[C@@]5(C)CCCN(C(C)=O)C(C)(C)[C@@H]5CC[C@]43C)[C@@H]12`, for which the growth in assay [1] is 89.2%; in [2], 45.2%; in assay [3] it was 61.3%; in assay [4] it was 82.6%; in [5] it was 0.0182% (active); in [6], 69.3%. For the same molecule, the growth in assay [7] is 59.6%; in [8], 33.8%; in assay [9], 8.13% (active); in assay [10], -76.5% (active).

Consider `CCOC(=O)C1=C(C)/C(=C\c2[nH]c(C)c(C(=O)OCC)c2C)N=C1C`, for which the growth is 80.2% in [1]; 94.3% in [2]; 93.5% in [3]; 83.2% in [4]; 102% in assay [5]; 103% in [6]. In addition, the growth in assay [7] is 75.4%; in [8], 86.7%; in assay [9], 98.9%; in assay [10] it was 85.2%.

Turning to `COc1cc(/C=C2\CN(S(=O)(=O)c3ccccc3)C/C(=C\c3cc(CN4CCCCC4)c(O)c(OC)c3)C2=O)cc(CN2CCCCC2)c1O`, the growth in [1] is -74.7% (active); in assay [2] it was 43.4%; in [3] it was -30.1% (active); in [4], 104%; in [5], -62.6% (active); in assay [6], -65.2% (active). For the same molecule, the growth in assay [7] is -46.8% (active); in [8] it was 12.1%; in [9] it was -68.8% (active); in assay [10] it was -4.52% (active).

Regarding `CCNC(=O)Oc1ccc(/C(=C(/CC)Cc2ccccc2)c2ccc(OCCN3CCCC3)cc2)cc1`, the growth is 101% in [1]; 99.4% in assay [2]; 91% in assay [3]; 83.2% in [4]; 94.1% in [5]; 62.1% in [6]. Further, the growth in assay [7] is 100%; in assay [8] it was 98.4%; in assay [9], 91.2%; in [10] it was 102%.

Consider `COc1ccc(/C=C2\COc3ccc(O)cc3C2=O)cc1`, for which the growth is 109% in assay [1]; 104% in [2]; 100% in assay [3]; 103% in assay [4]; 104% in [5]; 110% in [6]. Also, the growth in [7] was 37.7%; in assay [8], 97.8%; in assay [9], 92.2%; in assay [10], 110%.

With `NS(=O)(=O)c1ccc(C(=O)NN2C(=O)c3c(Br)c(Br)c(Br)c(Br)c3C2=O)cc1`, the growth was 104% in assay [1]; 102% in assay [2]; 111% in [3]; 105% in [4]; 110% in [5]; 99.4% in assay [6]. The growth is 94.3% in [7], 102% in assay [8], 103% in assay [9] and 112% in assay [10].

With `CCNc1ccc(-c2nc3ccccc3n3cccc23)cc1`, the growth was 79.6% in [1]; 68.8% in assay [2]; 76.7% in assay [3]; 83.4% in assay [4]; 88.8% in assay [5]; 63.7% in assay [6]. Also, the growth is 71.3% in assay [7], 75.6% in assay [8], 86% in [9] and 95.2% in assay [10].

For `C#CC#CC#CC#CC#CC#CC#CC#CCC1OC[C@H](COC(=O)O[C@@H](C(=O)O[C@H]2C[C@@]3(O)[C@@H](OC(=O)c4ccccc4)[C@@H]4[C@]5(OC(C)=O)CO[C@@H]5C[C@H](O)[C@@]4(C)C(=O)[C@H](OC(C)=O)C(=C2C)C3(C)C)[C@@H](NC(=O)c2ccccc2)c2ccccc2)O1` (stereo not given in full), the growth in assay [1] is 32.9%; in assay [2] it was 50.7%; in assay [3] it was 31.6%; in [4], 38.5%; in assay [5] it was 10.3%; in assay [6] it was 67.6%. The growth in assay [7] was 42.4%; in [8], 32.3%; in assay [9], 48.8%; in [10] it was 23%.
